KDM4E inh = JMJD2E (human) inhibition | JMJD2E catalytic domain, FDH-coupled NADH fluorescence (FDH is formaldehyde dehydrogenase) | Potency, µM (series often up to 57.1 µM), for inactives: at the top dose activity change, negative = inhibition, usual class: inhibitors | 230,000 compounds, 1.6% hits | AID 2147;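 also: 0% = wells with enzyme and -100% = buffer wells without enzyme; nearly all actives have a fitted effect of over 50% in size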
HTT cytoprotect = cytoprotection in Huntington HTT-Q103 PC12 cell model; 230,000 compounds, 0.14% hits; Potency, µM (doses to about 56.4 µM), for the others: cytoprotection (ATP increase), actives largely listed as activators; PC12 HTT-Q103 induced, cytoprotection, ATP luminescence, 40 h; active = well fitted curve in the direction sought with a large enough effect; inconclusive = small, poorly fitted or top-dose-only effect, or another doubt; inactive = no such curve, though single readings can be large; an effect the other way counts as inactive or inconclusive; also: % of control where 0% means no effect; nearly all actives have a fitted effect of over 45% in size
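Readout: ATPlite luminescence (ATP level). Model: stable PC12, inducible Htt exon1 Q103-GFP. Inducer: tebufenozide, 100 nM final. Compounds: dose series. No G418 in medium.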
Lamin A splicing = LMNA splicing modulation; HeLa LMNA splicing GFP/RFP minigene ratio, 48 h; Potency, µM (series often up to 46.1 µM), for inactives: top-dose ratio change, negative = inhibition, usual class: inhibitors; 200,000 compounds, 0.01% hits; AID 1487; active = well fitted inhibition curve with a large enough effect in the signal ratio, with a control signal flat, not every such curve was filed as active; inconclusive = small, poorly fitted or top-dose-only effect, or effect the other way, or a change in a side signal; the % refers to the signal ratio; also: % is scaled to controls: 0 for no effect and ±100 for the full control effect
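S3 HeLa cells stably expressing lamin A-EGFP splicing minigene plus DsRed2, 600 cells/well, 48 h compound exposure at 37C. Laser-scanning cytometry; analysed as GFP (500-530 nm)/RFP (575-640 nm) total intensity ratio; 0.5% DMSO vehicle.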
ALDH1A1 inh = ALDH1A1 (human) enzyme inhibition; 220,000 compounds, 7.3% hits; Purified ALDH1A1, NADH fluorescence, propionaldehyde substrate; P00352; AID 1030; Potency, µM (highest dose often 75.3 µM), inactives show at the highest dose activity, negative = inhibition, hits mostly inhibitors;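 also: plate controls were no enzyme wells and a reference inhibitor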
Target sequence (P00352 whole entry, looked up): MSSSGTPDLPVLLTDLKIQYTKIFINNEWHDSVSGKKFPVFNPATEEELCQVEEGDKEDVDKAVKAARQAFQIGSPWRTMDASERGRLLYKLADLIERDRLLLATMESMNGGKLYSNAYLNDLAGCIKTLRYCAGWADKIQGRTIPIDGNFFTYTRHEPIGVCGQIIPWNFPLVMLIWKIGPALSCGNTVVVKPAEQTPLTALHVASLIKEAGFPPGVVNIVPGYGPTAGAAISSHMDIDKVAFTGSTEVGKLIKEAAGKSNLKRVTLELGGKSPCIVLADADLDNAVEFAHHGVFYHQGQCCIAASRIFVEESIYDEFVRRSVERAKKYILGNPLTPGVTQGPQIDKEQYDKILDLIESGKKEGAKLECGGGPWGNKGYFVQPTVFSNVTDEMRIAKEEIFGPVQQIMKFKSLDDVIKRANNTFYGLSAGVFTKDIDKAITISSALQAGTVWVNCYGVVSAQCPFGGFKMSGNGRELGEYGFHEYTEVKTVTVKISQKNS
HTT aggregate = inhibitors of mutant huntingtin aggregate formation in PC12 cells; PC12 HttQ103-GFP aggregates, Acumen cytometry, 40 h; Potency, µM (series often up to 46.1 µM), for inactives: top-dose activity change, negative = inhibition, most hits filed as inhibitors; 220,000 compounds, 1.1% hits; active = well fitted curve in the direction sought with a large enough effect; inconclusive = small, poorly fitted or top-dose-only effect, or another doubt; inactive = no such curve, though single readings can be large; an effect the other way counts as inactive or inconclusive; also: % is scaled to controls: 0 for no effect and ±100 for the full control effect; nearly all actives have a fitted effect of over 60% in size
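Quantitative HTS on tebufenozide-induced (100 nM) PC12 cells stably expressing polyQ103 Huntingtin exon 1–GFP. Reduction of bright GFP aggregates, detected by laser scanning cytometry after lysis, identified actives across the titration.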
HPGD block = inhibitors of human 15-hydroxyprostaglandin dehydrogenase (HPGD); P15428; purified HPGD, NADH fluorescence kinetic, PGE2 substrate; Potency, µM, inactives show top-dose activity change, negative = inhibition, usual class: inhibitors; 150,000 compounds, 4.3% hits; also: % is scaled to controls: 0 for no effect and ±100 for the full control effect
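20 nM HPGD preincubated 15 min at room temperature with compound in 50 mM Tris-HCl pH 8, 0.01% Tween 20. Started with 1 mM NAD+ and 30 uM prostaglandin E2; NADH fluorescence (360/450 nm) read 5 times over 30-s intervals, last minus first.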
Numbers without * were called inactive; [ ] = another dose, or the depositor's remark. A selection: hits, their analogues and other compounds. The true share with any hit is near 9.2%. Unless noted, calls follow the shape of the dose curve; as a rule, active = well fitted inhibition curve with a large enough effect (not every such curve was filed as active); inconclusive = small, poorly fitted or top-dose-only effect, or another doubt; inactive = no such curve, though single readings can be large or run the other way. Potency is read from the fitted curve at half-maximal effect.

`COc1ccc(Nc2nc(N3CCCCC3)c3ccccc3n2)cc1` gave KDM4E inh -2%, HTT cytoprotect -82%, Lamin A splicing inconclusive, ALDH1A1 inh 13µM*, HTT aggregate 18µM* and HPGD block inconclusive.
For COc1nc(NCCO)nc(Nc2ccc([N+](=O)[O-])cc2)n1 the results were KDM4E inh 0%, HTT cytoprotect 9%[10 µM], Lamin A splicing -12%, ALDH1A1 inh inconclusive, HTT aggregate -5% and HPGD block 20µM*.
Screening CS(=O)(=O)N(CC(=O)NCc1ccncc1)c1cc(Cl)ccc1Cl returned KDM4E inh 4%, HTT cytoprotect 27%[10 µM], Lamin A splicing 1%[46 µM], ALDH1A1 inh 7% and HTT aggregate 12%[9.22 µM].
COc1cccc(/C=N/NC(=O)Cn2nc(C)c([N+](=O)[O-])c2C)c1O was read as KDM4E inh 11µM*, HTT cytoprotect 22%[10 µM], Lamin A splicing inconclusive, ALDH1A1 inh 8% and HTT aggregate 2.8µM*.
`O=C(CC(c1ccccc1)c1cc(Br)ccc1O)NCCN1CCOCC1` (centres undefined) gave KDM4E inh -1%, HTT cytoprotect 8%, Lamin A splicing 11%, ALDH1A1 inh -64%, HTT aggregate 4% and HPGD block 14µM*.
`CC1(C)CC[C@]2(C(=O)O)C(O)C[C@@]3(C)C(=CCC4[C@@]5(C)CCC(O)C(C)(C)C5CC[C@@]43C)C2C1` (some centres undefined) gave KDM4E inh 10%, Lamin A splicing inconclusive, ALDH1A1 inh -1% and HPGD block -2%.
For CCOC(=O)C(=O)/C(C#N)=C/Nc1ccc(F)cc1 the results were KDM4E inh 6%, HTT cytoprotect 9%, Lamin A splicing 8%, ALDH1A1 inh 28µM*, HTT aggregate 23% and HPGD block -20%.
`O=C(O)COc1ccc(Br)cc1/C=N/O` gave KDM4E inh -8%, HTT cytoprotect 3%[10 µM], Lamin A splicing 1%, ALDH1A1 inh 3%, HTT aggregate 3% and HPGD block -14%.
For O=C(c1sc2ccccc2c1Cl)N1CCN(c2ccc(F)cc2)CC1 the results were KDM4E inh 3%, HTT cytoprotect -15%, Lamin A splicing -3%, ALDH1A1 inh inconclusive, HTT aggregate -21% and HPGD block -23%.
Screening CCN(CC)S(=O)(=O)c1ccc(N/N=C/c2cccnc2)nc1 returned KDM4E inh -12%, HTT cytoprotect 14%[10 µM] and HTT aggregate -23%[9.22 µM].
CN1C(=O)C2(Oc3ccccc3C3CC(c4ccccc4)=NN32)c2ccccc21 (centres undefined) was read as KDM4E inh -6%, HTT cytoprotect -71%, Lamin A splicing inconclusive, ALDH1A1 inh 25µM*, HTT aggregate 4% and HPGD block -12%.
`N#CCOc1nc(N2CCCCC2)nc(N2CCCCC2)n1` gave KDM4E inh 0%, HTT cytoprotect 5%[10 µM], ALDH1A1 inh -8% and HTT aggregate -9%[9.22 µM].
For N#Cc1ccccc1-c1cncnc1NCc1cccnc1 the results were KDM4E inh -3%, HTT cytoprotect -28%, Lamin A splicing -8%, ALDH1A1 inh 28µM* and HPGD block inconclusive.
For Nc1ncnc2nc(-c3ccc(C[P+](c4ccccc4)(c4ccccc4)c4ccccc4)cc3)[nH]c12 the results were HTT cytoprotect 0%[10 µM], ALDH1A1 inh inconclusive and HPGD block -25%.
For CCCCOC(=O)Nc1cccc(C(C)=O)c1 the results were KDM4E inh -4%, HTT cytoprotect -6%, Lamin A splicing inconclusive, ALDH1A1 inh -2%, HTT aggregate 7% and HPGD block 28µM*.
CCC(=O)Nc1ccc(Cl)c(NC(=O)c2c(OC)cccc2OC)c1 was read as KDM4E inh 5%, HTT cytoprotect -13%, ALDH1A1 inh 6% and HTT aggregate -1%.
For COc1cccc(CNC(=O)Cn2c(=O)cc(C)c3c(C)nn(C)c32)c1OC the results were Lamin A splicing 1%[46 µM].
`CC(C(=O)NC1CCCC1)N1CCN(Cc2ccccc2)CC1` (centres undefined) gave KDM4E inh -15%, HTT cytoprotect -21%, ALDH1A1 inh 3.5µM* and HTT aggregate 7%.
Cc1ccc(S(=O)(=O)Cn2nnnc2C(C(C)C)N2CCc3ccccc3C2)cc1 (centres undefined) was read as KDM4E inh inconclusive, HTT cytoprotect 9%, Lamin A splicing 10%, ALDH1A1 inh 10µM*, HTT aggregate -2% and HPGD block -29%.
Screening O=C(O)C1C2CCC(C2)C1C(=O)NCc1ccco1 (centres undefined) returned KDM4E inh 3%, HTT cytoprotect -63%, Lamin A splicing 4%, ALDH1A1 inh 35µM*, HTT aggregate 11% and HPGD block -15%.
O=C1/C(=C/N(C(=O)c2ccco2)c2ccc(Br)cc2)Sc2ccccc21 was read as KDM4E inh inconclusive, HTT cytoprotect 3%[10 µM], Lamin A splicing -1%, ALDH1A1 inh inconclusive, HTT aggregate 17% and HPGD block 32µM*.
Nn1c(Cc2cccc3ccccc23)nnc1SCc1c(F)cccc1Cl was read as KDM4E inh 6%, HTT cytoprotect -3%[10 µM], Lamin A splicing -5%, ALDH1A1 inh 3%, HTT aggregate -3% and HPGD block 22µM*.
Screening O=C(N/N=C/c1c[nH]c2ccccc12)c1sc2ccccc2c1Cl returned KDM4E inh -29%, HTT cytoprotect -14%[10 µM], Lamin A splicing -10%, ALDH1A1 inh inconclusive, HTT aggregate -15% and HPGD block -11%.
`O=C(CSCc1ccco1)NC1CCCC1` gave KDM4E inh 5%, HTT cytoprotect 7%[10 µM], Lamin A splicing 3%, ALDH1A1 inh inconclusive, HTT aggregate 6% and HPGD block 28µM*.
For CC(=O)Nc1ccc(S(=O)(=O)N2CCc3nc(-c4ccccc4)c4c(c3C2)CO[C@@H](C)C4)cc1 the results were KDM4E inh -9%[11.4 µM], HTT cytoprotect -27%[10 µM], Lamin A splicing 1%[9.22 µM], ALDH1A1 inh 7%[13.5 µM] and HPGD block -6%.
`CC(C)(C)C(=O)NNC(=O)COc1ccc2ccccc2c1Br` gave KDM4E inh -2%, HTT cytoprotect -31%, Lamin A splicing inconclusive, ALDH1A1 inh -9% and HTT aggregate -13%.
`CCOC(=O)N1CCN(C(=O)CSc2ccc(-c3ccc(OC)cc3)nn2)CC1` gave KDM4E inh -1%, HTT cytoprotect -85%, Lamin A splicing 3%[46 µM], ALDH1A1 inh -4% and HTT aggregate -12%.
`CCCn1c2ccccc2c2cnn(CC(=O)N3CCN(c4ccccc4)CC3)c(=O)c21` gave Lamin A splicing -3%[46 µM].
